The results in this text go back to PubChem BioAssay (NCI).

The panel holds about 83,000 compounds, 20% with a hit somewhere; the sample as a whole holds those more often.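 Percent growth is the endpoint: 0 to 100 indicates growth inhibition (40 means 60% inhibition), 0 means no net growth, and negative values indicate cell death.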 A number with no mark means an inactive call. Activity calls are given as the source filed them. How the source made its calls: active means growth percent below 10; inactive means the rest.

What all share (experiment): NCI-60 one-dose screen, 48 h (100 = growth as untreated, 0 = no growth, -100 = all killed)
Details in all cases: 10 µM unless noted

In assay [1] the test system is DU-145 prostate.
Assay [2] deals with K-562 leukemia.
In assay [3] the test system is MALME-3M melanoma.
The subject of assay [4] is MDA-MB-231 breast.
The subject of assay [5] is RXF 393 renal.
The subject of assay [6] is SF-268 CNS.
The test system of assay [7] is SF-295 CNS.
For assay [8], the system named is SF-539 CNS.
Assay [9] concerns UACC-257 melanoma.
In assay [10] the test system is HCT-15 colon.
Assay [11] relates to HT29 colon.
The subject of assay [12] is SNB-75 CNS.
For assay [13], the system named is SNB-19 CNS.
For assay [14], the system named is U251 CNS.
The subject of assay [15] is PC-3 prostate.
Assay [16] deals with SK-MEL-5 melanoma.
The test system of assay [17] is UACC-62 melanoma.
The test system of assay [18] is LOX IMVI melanoma.
For assay [19], the system named is SK-MEL-28 melanoma.

Turning to `CN1CCN(C(=O)[C@@]2(C)CC[C@]3(C)CC[C@]4(C)C(=CC[C@@H]5[C@@]6(C)CCC(=O)NC(C)(C)[C@@H]6CC[C@]54C)[C@@H]3C2)CC1`, the growth was 86.7% in assay [1]; 16% in [2]; 19.8% in [3]; 61.1% in assay [4]; 35% in [5]; 63.1% in assay [6]. In addition, the growth in [7] is 90.5%; in [8], 43.9%; in assay [9] it was -12.9% (active); in assay [10], 30.3%; in [11], 3.61% (active); in [12], 87.3%. For the same compound, the growth in assay [13] is 79.4%; in [14], 40.4%; in assay [15] it was 27.4%; in assay [16] it was -41% (active); in [17], 26.4%; in [18], 8.99% (active). The growth in [19] was -6.92% (active).
Turning to `O=C(O)/C=C/C(=O)Nc1cccc(Cn2nnc3cc(Cl)c(Cl)cc32)c1`, the growth in assay [1] is 119%; in assay [2] it was 91.3%; in assay [3] it was 97.5%; in assay [4], 106%; in assay [5], 93.2%; in assay [6], 98.5%. The growth in assay [7] was 97%; in assay [8] it was 101%; in assay [9] it was 97.1%; in assay [10], 95.3%; in assay [11], 110%; in assay [12], 86.4%. In addition, the growth in [13] is 100%; in assay [14] it was 103%; in assay [15], 102%; in assay [16] it was 99.1%; in assay [17], 97.6%; in assay [18] it was 97.3%. The growth in assay [19] was 106%.
As to `O=C(Cc1ccc(/C=C/C(=O)c2ncc[nH]2)cc1)Nc1cc(C(F)(F)F)cc(C(F)(F)F)c1`, the growth in assay [1] was 86.2%; in assay [2], 18.9%; in assay [3] it was 92.1%; in assay [4] it was 92.6%; in assay [5] it was 67.8%; in assay [6] it was 88.2%. Further, the growth in assay [7] was 93.7%; in assay [8], 73.7%; in assay [9], 100%; in assay [10], 62.4%; in assay [11], 26.3%; in [12], 79%. Moreover, the growth is 77.3% in assay [13]; 38.5% in assay [14]; 85.3% in assay [15]; 93.1% in assay [16]; 80.9% in assay [17]; 34.5% in [18]. For the same compound, the growth in assay [19] was 104%.
Consider `CCCC(CC)(C(=O)Nc1ccc2nc(C)cc(N)c2c1)C(=O)Nc1ccc2nc(C)cc(N)c2c1`, for which the growth in [1] is 111%; in assay [2] it was 102%; in [3] it was 105%; in assay [4] it was 100%; in assay [5], 117%; in assay [6], 113%. Moreover, the growth in assay [7] was 108%; in assay [8] it was 102%; in [9], 99.7%; in assay [10], 110%; in [11], 99.1%; in assay [12], 100%. Besides, the growth in assay [13] was 103%; in assay [14] it was 107%; in assay [15], 95.8%; in assay [16] it was 99.5%; in assay [17], 102%; in assay [18] it was 100%. The growth in [19] is 110%.
Regarding `CCN1C2CCC1/C(=C\c1ccc(F)cc1)C(=O)/C2=C/c1ccc(F)cc1`, the growth is 9.04% (active) in assay [1]; 20.5% in assay [2]; 55.7% in assay [3]; 62.5% in assay [4]; 57.9% in [5]; 38.4% in [6]. The growth is 36.3% in assay [7]; 51.8% in assay [8]; 50.8% in [9]; 30.4% in assay [10]; 23.7% in assay [11]; 51% in assay [13]. Also, the growth is 21.2% in assay [14]; 38.5% in assay [15]; 48.2% in assay [16]; 35.7% in [17]; 19.7% in assay [18]; 72.5% in assay [19].
On to `CCN(CC)CCN1C(=O)c2c(c(C)c3c(oc4ccc(O)cc43)c2C)C1=O`, for which the growth in assay [1] is 0.0633% (active); in assay [2], 6.29% (active); in assay [3], 73.3%; in assay [4], -28.7% (active); in assay [5], 98.2%; in assay [6], 37.1%. The growth in assay [7] is 89.7%; in assay [8], -99.5% (active); in assay [9] it was 93.1%; in [10], 10.5%; in assay [11], 67.9%; in assay [12], 94.3%. In addition, the growth in [13] was 24.7%; in assay [15] it was 49.7%; in assay [16], 77.2%; in [17], 56.6%; in assay [18] it was -94.1% (active); in [19], 72.2%.
Take `CC1(C)CC[C@]2(CO)CC[C@]3(C)[C@H](CC[C@@H]4[C@@]5(C)CCCNC(C)(C)[C@@H]5CC[C@]43C)[C@H]2[C@H]1O`: the growth in assay [1] is 94.5%; in assay [2] it was 8.95% (active); in assay [3] it was 78.5%; in assay [4], 91%; in assay [5], 92%; in [6], 94.9%. Moreover, the growth in [7] was 105%; in [8], 74.9%; in assay [9] it was 82.5%; in assay [10] it was 34.3%; in assay [11] it was 17.6%; in assay [12], 80.1%. For the same compound, the growth is 97.6% in assay [13]; 56.1% in [14]; 64.7% in assay [15]; 92.8% in [16]; 95.9% in assay [17]; 69.4% in [18]. Also, the growth in assay [19] is 93.9%.
On to `COc1cc2nc3sc(C(=O)Nc4ccc(C(=O)OC(C)C)cc4)c(C(=O)Nc4ccc(Cl)cc4C)n3c(=O)c2cc1OC`, for which the growth in assay [1] is 13.2%; in assay [2], 56.4%; in [3], 43.9%; in assay [4], 86.9%; in [5], 83.8%; in assay [6], 64.5%. For the same compound, the growth in assay [7] is 42%; in assay [8], 104%; in [9], 118%; in [10], 93.7%; in [11], 41.2%; in assay [12] it was 48%. For the same compound, the growth in [13] was 96.9%; in assay [14], 66.3%; in [15], 30.2%; in assay [16] it was 73%; in assay [17], 67.6%; in assay [19], 101%.
